Data from PubChem BioAssay AID1159580 (chemical genetic matrix, 2015).
Values joined by “and” are separate entries in the source; they are usually repeats but may differ in a detail not shown here. Identical values can stand only once. The campaign covered roughly 5,500 compounds. About 2,000 (36%) were called active. Another 18% or so got no clear call; they are omitted. Cut-off read from the data, not from the text of the source: active = normalized growth mostly below about 0.91 (no sharp cut-off); inconclusive = no clear call, values can overlap the other calls; inactive = mostly above about 0.92. This is one part of the list.

Test: chemical genetic growth profiling, strain panel (AID 1159580);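 note: tested at 20 µM; growth read once vehicle control cultures reached saturation at 30 °C; 1 = growth at the plate median or of vehicle wells; lower values mean less growth of the strain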
Conditions: S. cerevisiae deletion strains, growth OD

Measured: normalized growth

COc1cc(-c2coc3cc(O[C@@H]4O[C@H](CO)[C@@H](O)[C@H](O)[C@H]4O)c(OC)c(O)c3c2=O)cc(O)c1OC
inactive: locus YAL021C, strain ccr4, stronger effect = lower value 1.01 | locus YAL026C, strain drs2, stronger effect = lower value 1.01 | locus YAL030W, strain snc1, stronger effect = lower value 0.988 | locus YBL061C, strain skt5, stronger effect = lower value 0.997 | locus YBR009C, strain hhf1, stronger effect = lower value 0.986 | locus YBR021W, strain FUR4, stronger effect = lower value 1.02 | locus YBR023C, strain chs3, stronger effect = lower value 0.989 | locus YBR171W, strain sec66, stronger effect = lower value 0.99 | locus YBR229C, strain ROT2, stronger effect = lower value 0.994 | locus YBR231C, strain swc5, stronger effect = lower value 0.983 | locus YBR279W, strain paf1, stronger effect = lower value 1 | locus YCL011C, strain gbp2, stronger effect = lower value 0.999 | locus YCL016C, strain dcc1, stronger effect = lower value 0.996 | locus YCL029C, strain bik1, stronger effect = lower value 1.01 | locus YCL061C, strain MRC1, stronger effect = lower value 0.994 | locus YCL069W, strain vba3, stronger effect = lower value 1.01 | locus YCR088W, strain abp1, stronger effect = lower value 0.997 | locus YDL005C, strain med2, stronger effect = lower value 0.98 | locus YDL035C, strain GPR1, stronger effect = lower value 1.04 | locus YDL040C, strain nat1, stronger effect = lower value 0.994 | locus YDL074C, strain BRE1, stronger effect = lower value 1.08 | locus YDL101C, strain DUN1, stronger effect = lower value 0.987 | locus YDL185W, strain tfp1, stronger effect = lower value 0.997 | locus YDL192W, strain arf1, stronger effect = lower value 1.02 | locus YDR001C, strain nth1, stronger effect = lower value 1.01 | locus YDR069C, strain doa4, stronger effect = lower value 0.986 | locus YDR101C, strain arx1, stronger effect = lower value 1.03 | locus YDR137W, strain rgp1, stronger effect = lower value 1.02 | locus YDR150W, strain NUM1, stronger effect = lower value 1.02 | locus YDR159W, strain sac3, stronger effect = lower value 0.973 | locus YDR162C, strain NBP2, stronger effect = lower value 1.03 | locus YDR195W, strain ref2 0.939 | locus YDR297W, strain sur2, stronger effect = lower value 1.01 | locus YDR318W, strain mcm21, stronger effect = lower value 1.02 | locus YDR334W, strain swr1, stronger effect = lower value 0.997 | locus YDR335W, strain msn5, stronger effect = lower value 1 | locus YDR388W, stronger effect = lower value 1 | locus YDR392W, strain spt3, stronger effect = lower value 0.874 | locus YDR502C, strain sam2, stronger effect = lower value 1 | locus YEL003W, strain gim4, stronger effect = lower value 0.982 | locus YEL037C, strain rad23, stronger effect = lower value 1.01 | locus YEL061C, strain CIN8 (second series), stronger effect = lower value 1 | locus YEL061C, strain CIN8, stronger effect = lower value 1 | locus YER015W, strain faa2, stronger effect = lower value 1 | locus YER016W, strain bim1, stronger effect = lower value 0.996 | locus YER110C, stronger effect = lower value 0.996 | locus YER111C, strain swi4, stronger effect = lower value 1 | locus YER155C, strain BEM2 (second series), stronger effect = lower value 0.928 | locus YER155C, strain BEM2, stronger effect = lower value 0.991 | locus YER167W, strain BCK2, stronger effect = lower value 0.993 | locus YFR010W, strain ubp6, stronger effect = lower value 0.999 | locus YGL078C, strain dbp3, stronger effect = lower value 0.988 | locus YGL086W, strain mad1, stronger effect = lower value 1 | locus YGL167C, strain pmr1, stronger effect = lower value 0.996 | locus YGL173C, strain kem1, stronger effect = lower value 1 | locus YGL227W, strain vid30, stronger effect = lower value 0.995 | locus YGL240W, strain doc1, stronger effect = lower value 0.961 | locus YGL248W, strain PDE1, stronger effect = lower value 0.982 | locus YGL253W, strain hxk2, stronger effect = lower value 1.02 | locus YGR135W, strain pre9, stronger effect = lower value 0.97 | locus YGR252W, strain gcn5, stronger effect = lower value 0.997 | locus YHR013C, strain ard1, stronger effect = lower value 0.979 | locus YHR027C, strain rpn1, stronger effect = lower value 0.995 | locus YHR030C, strain SLT2, stronger effect = lower value 1.01 | locus YHR079C, strain IRE1 (second series), stronger effect = lower value 1 | locus YHR079C, strain IRE1, stronger effect = lower value 1.01 | locus YHR094C, strain hxt1, stronger effect = lower value 0.993 | locus YHR129C, strain ARP1, stronger effect = lower value 0.999 | locus YHR142W, strain chs7, stronger effect = lower value 1.02 | locus YHR200W, strain rpn10, stronger effect = lower value 1 | locus YIL066C, strain RNR3, stronger effect = lower value 1 | locus YIL073C, strain SPO22, stronger effect = lower value 1.05 | locus YIL125W, strain kgd1, stronger effect = lower value 0.997 | locus YIR030C, strain dcg1, stronger effect = lower value 0.994 | locus YJL092W, strain hpr5, stronger effect = lower value 1 | locus YJL095W, strain BCK1 (second series), stronger effect = lower value 1 | locus YJL095W, strain BCK1, stronger effect = lower value 1.02 and 1.01 | locus YJL115W, strain asf1, stronger effect = lower value 0.993 | locus YJL129C, strain trk1, stronger effect = lower value 1 | locus YJL134W, strain LCB3, stronger effect = lower value 0.992 | locus YJL154C, strain vps35, stronger effect = lower value 0.997 | locus YJL164C, strain tpk1, stronger effect = lower value 1 | locus YJL166W, strain qcr8, stronger effect = lower value 0.991 | locus YJL168C, strain set2, stronger effect = lower value 0.995 | locus YJL187C, strain SWE1 (second series), stronger effect = lower value 0.991 | locus YJR043C, strain POL32, stronger effect = lower value 1.05
